# From PubChem BioAssay (Tox21)
# Some structures have more than one record in an assay (separate samples or runs), and their calls can disagree. Calls of active or inactive are those of the source. A call without a number means that no potency is given here. Unless noted, calls follow the shape of the dose curve; as a rule, active = well fitted curve in the direction sought with a large enough effect in the repeat runs; inconclusive = weak or mixed curves; inactive = no such curve, though single readings can be large; an effect the other way counts as inactive or inconclusive.
# Columns and labels:
# [1] = qHTS assay to identify small molecule antagonists of the thyroid receptor (TR) signaling pathway - cell viability counter screen (AID 743064); also: nearly all actives have a fitted effect of over 50% in size; also: potency is read from the fitted curve at half-maximal effect
# Method in brief: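 Same-well viability check: GH3.TRE-Luc cells stimulated with 1 nM T3 alongside test compound for 23.5 h, followed by CellTiter-Fluor fluorescence.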
# [2] = qHTS assay to identify small molecule antagonists of the thyroid receptor (TR) signaling pathway (AID 743065); also: nearly all actives have a fitted effect of over 55% in size; also: potency is read from the fitted curve at half-maximal effect
# Method in brief: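 GH3.TRE-Luc rat pituitary cells carrying two TR response elements driving luciferase were plated for 4 h, given compound plus 1 nM T3 (final), and incubated 23.5 h at 37 C. ONE-Glo luminescence measured reporter inhibition; CellTiter-Fluor fluorescence tracked cytotoxicity.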
# [3] = tested on: thyroid hormone receptor (rat, GH3 cells); experiment: qHTS assay to identify small molecule agonists of the thyroid receptor (TR) signaling pathway (AID 743066; calls by dose curve)
# [4] = biological target: Estrogen receptor (Homo sapiens) (UniProt P03372); experiment: qHTS assay to identify small molecule antagonists of the estrogen receptor alpha (ER-alpha) signaling pathway (AID 743069; active = well fitted curve in the direction sought with a large enough effect in the signal ratio in the repeat runs, not every such curve was filed as active; inconclusive = weak or mixed curves, or effect the other way; inactive = no such curve, though single readings can be large or run the other way; the % refers to the signal ratio; also: potency is read from the fitted curve at half-maximal effect)
# Method in brief: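 Estradiol-stimulated ER-alpha-UAS-bla HEK293 cells, 18 hr compound exposure at 37C. LiveBLAzer B/G substrate, 2 hr RT, fluorescence read.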
# [5] = qHTS assay to identify small molecule antagonists of the estrogen receptor alpha (ER-alpha) signaling pathway - cell viability counter screen (AID 743074; calls by dose curve;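 also: HEK293 cells carrying ER-alpha-UAS-bla reporter stimulated with 17beta-estradiol; nearly all actives have a fitted effect of over 45% in size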)
# [6] = biological target: Estrogen receptor (Homo sapiens) (UniProt P03372); experiment: qHTS assay to identify small molecule agonists of the estrogen receptor alpha (ER-alpha) signaling pathway (AID 743075; calls by dose curve;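 also: HEK293 GripTite cells with ER-alpha and UAS-driven beta-lactamase reporter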; also: potency is read from the fitted curve at half-maximal effect)
# [7] = biological target: Estrogen receptor (Homo sapiens) (UniProt P03372); experiment: qHTS assay to identify small molecule agonists of the estrogen receptor alpha (ER-alpha) signaling pathway using the BG1 cell line (AID 743079); also: nearly all actives have a fitted effect of over 20% in size; also: potency is read from the fitted curve at half-maximal effect
# [8] = qHTS assay to identify small molecule antagonists of the estrogen receptor alpha (ER-alpha) signaling pathway using the BG1 cell line (AID 743080; calls by dose curve;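 also: BG1 cells stimulated with 17beta-estradiol alongside compound; series mostly up to about 70 µM; nearly all actives have a fitted effect of over 25% in size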)
# Method in brief: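 Luminescence from a 4×ERE-luciferase reporter in BG1-Luc-4E2 cells served as read-out. Cells, pre-cultured 5 days in stripped-serum phenol-red-free medium, were exposed to compound with 17beta-estradiol co-stimulation for 21.5 h at 37 C.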
# Aromatase (Homo sapiens) = Aromatase (Homo sapiens) (UniProt P11511); experiment: qHTS assay to identify aromatase inhibitors (AID 743083); also: series mostly up to about 70 µM; nearly all actives have a fitted effect of over 55% in size
# [9] = qHTS assay to identify small molecule antagonists of the estrogen receptor alpha (ER-alpha) signaling pathway using the BG1 cell line - cell viability counter screen (AID 743081);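 also: compound given together with 17beta-estradiol as the ER stimulus; series mostly up to about 70 µM; nearly all actives have a fitted effect of over 45% in size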
# Estrogen receptor (Homo sapiens), sequence (P03372 whole entry, looked up): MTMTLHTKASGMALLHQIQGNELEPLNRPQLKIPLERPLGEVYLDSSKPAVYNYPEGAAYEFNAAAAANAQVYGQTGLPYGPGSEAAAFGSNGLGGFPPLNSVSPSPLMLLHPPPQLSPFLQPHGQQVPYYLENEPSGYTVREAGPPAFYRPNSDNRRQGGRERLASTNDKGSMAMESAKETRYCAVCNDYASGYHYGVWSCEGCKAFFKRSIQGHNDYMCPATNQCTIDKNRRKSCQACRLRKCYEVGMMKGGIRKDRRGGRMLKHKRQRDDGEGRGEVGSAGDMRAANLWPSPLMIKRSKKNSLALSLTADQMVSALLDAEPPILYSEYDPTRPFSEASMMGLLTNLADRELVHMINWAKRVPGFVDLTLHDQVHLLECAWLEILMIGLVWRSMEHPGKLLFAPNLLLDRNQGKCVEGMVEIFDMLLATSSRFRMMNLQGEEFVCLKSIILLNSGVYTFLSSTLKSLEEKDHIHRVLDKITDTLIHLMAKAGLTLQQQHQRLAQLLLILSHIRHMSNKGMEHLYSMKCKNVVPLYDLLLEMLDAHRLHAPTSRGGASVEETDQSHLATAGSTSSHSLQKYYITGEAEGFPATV
# Aromatase (Homo sapiens), sequence (P11511 whole entry, looked up): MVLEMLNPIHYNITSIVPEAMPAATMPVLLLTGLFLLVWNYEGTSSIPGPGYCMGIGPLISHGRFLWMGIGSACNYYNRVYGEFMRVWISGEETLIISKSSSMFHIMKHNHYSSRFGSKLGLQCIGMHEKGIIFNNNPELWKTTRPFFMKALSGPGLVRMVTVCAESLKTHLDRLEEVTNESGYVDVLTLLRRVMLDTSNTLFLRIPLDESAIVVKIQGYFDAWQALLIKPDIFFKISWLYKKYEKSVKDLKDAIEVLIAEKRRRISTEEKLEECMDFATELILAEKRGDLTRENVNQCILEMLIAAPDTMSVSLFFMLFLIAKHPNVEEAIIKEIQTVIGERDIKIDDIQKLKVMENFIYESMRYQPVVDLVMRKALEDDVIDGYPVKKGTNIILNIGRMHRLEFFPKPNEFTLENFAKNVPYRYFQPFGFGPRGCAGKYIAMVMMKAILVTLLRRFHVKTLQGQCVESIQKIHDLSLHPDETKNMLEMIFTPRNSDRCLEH
SMILES,Potency [1],Potency [2],Potency [3],Potency [4],outcome [5],Potency [6],Potency [7],Potency [8],Potency (Aromatase (Homo sapiens)),Potency [9]
Cc1ccccc1N=Nc1ccc(N=Nc2c(O)ccc3ccccc23)c(C)c1,inactive,inactive,inactive,inactive,inactive,10.7 µM [inconclusive] (active),8.41 µM (active),inactive,inactive,
CCN(CC)CCc1nc(-c2ccccc2)no1,inactive,inactive,inactive,inactive,inactive,inactive,inactive,,inactive,inactive
C[C@H](CCC(=O)O)[C@H]1CC[C@H]2[C@@H]3[C@H](O)C[C@@H]4C[C@H](O)CC[C@]4(C)[C@H]3CC[C@]12C,inactive,inactive,inactive,inactive,inactive,inactive,inactive,inactive,inactive,inactive
CN(C)CCCOc1nn(Cc2ccccc2)c2ccccc12,8.04 µM (active),9.02 µM (active),inactive,inactive,inactive,inactive,inactive,inactive,inactive,inactive
CCCCCCCCCCCCCCC1CO1 (stereo not given),inactive,inactive,inactive,inactive,inactive,inactive,inactive,inactive,inactive,inactive
CCCCCCCCCCCCCCCBr,inactive,inactive,inactive,inactive,inactive,inactive,inactive,inactive,inactive,inactive
CCCCCCCCN(C)C,inactive,inactive,inactive,inactive,inactive,inactive,inactive,inactive,inactive,inactive
FC(F)(F)C(F)(F)C(F)(F)C(F)(F)C(F)(F)C(F)(F)CCI,inactive,inactive,inactive,inactive,inactive,inactive,inactive,inactive,inactive,inactive
N[C@H]1C(O)O[C@H](CO)[C@H](O)[C@@H]1O (stereo not given in full),inactive,inactive,inactive,inactive,inactive,inactive,inactive,inactive,inactive,inactive
O=C(NN1CCCC1)NS(=O)(=O)c1ccc(Cl)cc1,inactive,inactive,inactive,inactive,inactive,inactive,inactive,inactive,inactive,
c1ccc(CNCc2ccccc2)cc1,inactive,inactive,inactive,inactive,inactive,inactive,inactive,inactive,inactive,inactive
C=CC[N+]1([C@H]2C[C@H]3[C@@H]4CC[C@H]5C[C@H](OC(C)=O)[C@@H](N6CCCCC6)C[C@]5(C)[C@H]4CC[C@]3(C)[C@H]2OC(=O)CC)CCCCC1,inactive,inactive,inactive,inactive,inactive,inactive,inactive,inactive,inactive,inactive
CCOC(=S)SSC(=S)OCC,inactive,inactive,inactive,inactive,inactive,inactive,inactive,inactive,inactive,inactive
CCOC(=O)CC(C)C,inactive,inactive,inactive,inactive,inactive,inactive,inactive,inactive,inactive,inactive
C=C(C)C(=O)OC(C)C,inactive,inactive,inactive,inactive,inactive,inactive,inactive,inactive,inactive,inactive
O=C(Nc1ccccc1)OCC(CN1CCCCC1)OC(=O)Nc1ccccc1 (stereo not given),10.1 µM (active),10.1 µM (active),inactive,inactive,inactive,inactive,inactive,inactive,inactive,inactive
N=C(N=C(N)N)N1CCOCC1,inactive,inactive,inactive,inactive,inactive,inactive,inactive,inactive,inactive,inactive
N#CCCNCCC#N,inactive,inactive,inactive,inactive,inactive,inactive,inactive,inactive,,inactive
COCCOCCOCCOCCOC,inactive,inactive,inactive,inactive,inactive,inactive,inactive,inactive,inactive,inactive
NCCCN(CCO)CCO,inactive,inactive,inactive,inactive,inactive,inactive,inactive,inactive,inactive,inactive
CCCCCCc1ccc(N)cc1,inactive,30.6 µM (active),inactive,15.5 µM [inconclusive] (active),inactive,inactive,21.7 µM (active),,,inactive
CC(=O)NCCCS(=O)(=O)O,inactive,inactive,inactive,inactive,inactive,inactive,inactive,inactive,inactive,inactive
CC[C@H](C)[C@H](N)C(=O)O,inactive,inactive,inactive,inactive,inactive,inactive,inactive,inactive,inactive,inactive
CC[C@H](C)[C@@H](C(=O)O)n1sc2ccccc2c1=O,inactive,inactive,inactive,inactive,inactive,inactive,inactive,inactive,inactive,inactive

SMILES,Potency [1],Potency [2],Potency [3],Potency [4],outcome [5],Potency [6],Potency [7],Potency [8],Potency (Aromatase (Homo sapiens)),Potency [9]
Cc1ccc(C(=O)C(C)CN2CCCCC2)cc1 (stereo not given),inactive,inactive,inactive,inactive,inactive,inactive,26.6 µM (active) and inactive,inactive,inactive,inactive
CC1=CC(=O)/C(=C(/C)O)C(=O)O1,inactive,inactive,inactive,inactive,inactive,inactive,,inactive,inactive,inactive
CC(=O)CC(=O)c1ccccc1,inactive,inactive,inactive,inactive,inactive,inactive,34.6 µM (active),inactive,inactive,inactive
CCOC(=O)CC(=O)c1cc(F)c(Cl)nc1Cl,inactive,inactive,inactive,inactive,inactive,inactive,inactive,inactive,inactive,inactive
CCCCOC(O)CC (stereo not given),inactive,inactive,inactive,inactive,inactive,inactive,inactive,inactive,inactive,inactive
N#CCc1cccc(C(F)(F)F)c1,inactive,inactive,inactive,inactive,inactive,inactive,inactive,inactive,inactive,inactive
O=C(O)C1CCC(C(=O)O)CC1 (stereo not given),inactive,inactive,inactive,inactive,inactive,inactive,inactive,inactive,inactive,inactive
O=C(Cl)c1ccc([N+](=O)[O-])cc1,inactive,inactive,inactive,inactive,inactive,inactive,inactive,inactive,inactive,inactive
Cc1ccc(C(N)=O)cc1N,inactive,inactive,inactive,inactive,inactive,inactive,inactive,inactive,inactive,inactive
CC(C)(C)C1CCCCC1O (stereo not given),inactive,inactive,inactive,inactive,inactive,inactive,inactive,inactive,inactive,inactive
CC(=O)SCc1ccco1,inactive,inactive,inactive,inactive,inactive,inactive,inactive,inactive,inactive,inactive
O=C(O)COC(=O)Cc1ccccc1Nc1c(Cl)cccc1Cl,inactive,inactive,inactive,inactive,inactive,inactive,inactive,inactive,inactive,inactive
CC(C)NCC(O)COc1ccc(CC(N)=O)cc1 (stereo not given),inactive,inactive,inactive,inactive,inactive,inactive,inactive,inactive,,inactive
OC(CCN1CCCCC1)(c1ccccc1)C1CCCCC1 (stereo not given),inactive,inactive,inactive,inactive,inactive,inactive,inactive,,inactive,inactive
C[C@@H](C1=C(CCN(C)C)Cc2ccccc21)c1ccccn1,29.8 µM (active),26.6 µM (active),inactive,,inactive,,,,,inactive
C=CC(=O)OCCOC(=O)CCC(=O)O,inactive,inactive,inactive,,inactive,,,,,inactive
NC1CCN(c2nc3c(cc2F)c(=O)c(C(=O)O)cn3-c2ccc(F)cc2F)C1 (stereo not given),inactive,23.7 µM (active),inactive,,inactive,inactive,inactive,inactive,inactive,
CC(=O)O[C@@H]1C(=O)O[C@@H]2[C@H]1OC(=O)[C@@H]2OC(C)=O,inactive,inactive,inactive,inactive,inactive,inactive,,inactive,inactive,inactive
C1=Cc2ccccc2C1,inactive,inactive,inactive,inactive,inactive,inactive,,inactive,inactive,inactive
CCCCC(CC)(CO)CO,inactive,inactive,inactive,,inactive,,,,inactive,inactive
O=C(NS(=O)(=O)/C=C/c1cccs1)c1ccc(F)cc1Br,inactive,inactive,inactive,,inactive,,68.6 µM (active),,inactive,inactive
Cc1ccc(C)o1,inactive,inactive,inactive,,inactive,,,,inactive,inactive
CCCCCCCCCCCCC(=O)O,inactive,inactive,inactive,,inactive,inactive,,inactive,inactive,inactive
COc1ccccc1OC(=O)Oc1ccccc1OC,inactive,inactive,inactive,,inactive,,,,inactive,inactive
